The nature of this assay: PubChem AID 588753. The settings on record: Ricerca radioligand binding panel, % inhibition, at 10 µM, stronger effect = higher value.

Activity calls are given as the source filed them. How the calls were made is not given here.

The text below walks through data of PubChem BioAssay AID588753 (Vanderbilt Specialized Chemistry Center, 2011).

In general, inhibition refers to the drop in the measured response relative to a control, in per cent. As to `C[C@@H](NC(=O)c1ccc(C#Cc2cccc(F)c2)cn1)C(C)(C)O`, the inhibition is 8% (inactive). Further, the inhibition (L-type Ca channel DHP site) was 22%. The inhibition (NMDA phencyclidine site) was determined as 25%. Moreover, where the note is “adenosine A2a binding”, the inhibition stood at 12%. Under “adrenergic alpha1A binding”, the inhibition came out at 18%. Besides, the inhibition (dopamine transporter binding) stood at 8%. The inhibition (hERG binding) is -2%. For the same molecule, the inhibition (leukotriene CysLT1 binding) worked out at 17%. Moreover, the inhibition (norepinephrine transporter binding) is 9%. Under “purinergic P2XY binding”, the inhibition is 24%. Besides, for the setting “serotonin 5-HT2B binding”, the inhibition amounted to 36%. Further, the inhibition (serotonin transporter binding) worked out at 6%. The inhibition (sigma 1 binding) was found to be 31%.
